TRHR enhancer – allosterically enhances the human TRH receptor; TRHR cells, fluo-8 calcium fluorescence, EC20 TRH enhancement; enhancement, % at 2 µM; hit rate 0.66% among 360,000; AID 493056; in the data active = enhancement above about 30%
Target sequence (P34981 whole entry, looked up): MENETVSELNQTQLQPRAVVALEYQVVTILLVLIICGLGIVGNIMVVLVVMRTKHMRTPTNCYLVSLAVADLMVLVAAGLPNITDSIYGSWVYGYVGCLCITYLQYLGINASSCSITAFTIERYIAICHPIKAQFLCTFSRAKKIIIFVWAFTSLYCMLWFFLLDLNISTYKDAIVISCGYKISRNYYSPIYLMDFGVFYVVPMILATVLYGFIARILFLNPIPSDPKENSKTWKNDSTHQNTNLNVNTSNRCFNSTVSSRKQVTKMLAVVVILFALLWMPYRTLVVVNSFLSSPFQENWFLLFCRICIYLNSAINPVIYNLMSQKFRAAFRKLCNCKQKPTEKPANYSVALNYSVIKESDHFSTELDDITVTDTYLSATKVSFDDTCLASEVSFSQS
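Enhancer read-out: after compound pinning and an initial kinetic agonist-mode read, an EC20 of TRH (10 nM final) was injected and fluo-8 calcium signal (Ex 480/Em 530) followed at 1 s/cycle for 100 cycles in TRHR-expressing cells.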
D1 antag – antagonists of human D1 dopamine receptor | HEK293 TREx D1 cells, calcium flux, dopamine EC80; active compounds read low | hit rate 3.2% among 360,000 | AID 504652 | activity change, negative = inhibition, % at 10 µM; in the data active = activity change below about -30%
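Using tetracycline-induced force-coupled D1 Hek293 cells and a calcium dye, signals were followed for 180 s after compound, then for 180 s after EC80 dopamine, to detect inhibitors.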
D1 potentiator – enhances dopamine response at the human D1 receptor; P21728; HEK293 TREx D1 cells, calcium flux, dopamine EC20 potentiation; potentiation, % at 10 µM; hit rate 0.036% among 360,000; AID 504651; in the data active = potentiation above about 30%
TRHR ag – agonists of human TRH receptor | hit rate 0.18% among 360,000 | P34981 | activation, % at 2 µM | AID 493084 | TRHR cells, calcium flux fluo-8, FDSS agonist mode
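Read-out: compound-evoked intracellular calcium rise in TRHR cells, fluo-8 dye, kinetic FDSS fluorescence at 1 s/cycle following a 10-cycle baseline. Cells cultured overnight before dye loading (30 min–1.5 h, RT).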
D1 agonist – agonists of human D1 dopamine receptor; P21728; HEK293 T-REx D1 cells, calcium flux, agonist mode; activation, % at 2 µM; hit rate 1% among 360,000; AID 504660
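Inducible HEK293 T-REx D1 cells, force-coupled to calcium signalling, were plated at 4000 cells/well with tetracycline and held overnight at 30 C. After no-wash calcium dye loading, compound-evoked calcium rise over 180 s flagged agonists.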
A number is an active result; - = inactive; . = not tested or not shown; ! = not confirmed by another sample. This is a sample that favours compounds with a hit; in the whole collection about 4.7% have one here. Rule as the data show it, unless noted: active = activation above about 30%; inactive = the rest.

SMILES	TRHR enhancer	D1 antag	D1 potentiator	TRHR ag	D1 agonist
Cc1csc(NC(=O)c2ccc(OCC3CCCO3)cc2)n1 (stereo unspecified)	-	-59	-	-	-
COCCN(C(=O)COC(=O)c1cccnc1Cl)c1c(N)n(Cc2ccccc2)c(=O)[nH]c1=O	-	-	-	-	-
Cc1oc(-c2cccc(Cl)c2)nc1CN1CCCC(C(=O)N2CCN(c3ccc(F)cc3)CC2)C1 (stereo unspecified)	-	-64	-	-	35
COc1ccc(N2CC(NC(=O)C3CCCCC3)CC2=O)cc1 (stereo unspecified)	-	.	-	-	-
CCn1c(=O)c([N+](=O)[O-])c(NCCc2ccccc2)c2ccccc21	-	-52	-	-	-
CCOC(=O)CC(NC(=O)Cn1nnc(-c2ccc(C(F)(F)F)cc2)n1)c1ccc(OC)cc1 (stereo unspecified)	-	-	-	-	-
COc1ccc(CN(C(=O)c2nsc(Cl)c2Cl)C(C(=O)NC2CCCCC2)c2ccc(OC)cc2)cc1 (stereo unspecified)	-	-	-	-	-
CCCc1cc(=O)[nH]c(SCC(=O)N(C)CC(=O)Nc2ccc(C)cc2)n1	-	-36.0	-	-	-
C#CCOCCOCCOCCNc1nc(N2CCN(C(=O)CCCCCCCCCCNC(=O)[C@H](CCCCN)n3cc(CCCC(=O)O)nn3)CC2)nc(N2CCN(C(=O)CCCCCCCCCCNC(=O)[C@@H]([C@H](C)O)n3cc(C)nn3)CC2)n1	-	-	-	-	44
CCc1ccc(S(=O)(=O)c2nnn3c2nc(NCCc2ccccc2)c2sccc23)cc1	-	-	-	-	-
O=C(/C=C/c1cccc([N+](=O)[O-])c1)N1CCN(Cc2ccc3c(c2)OCO3)CC1	-	-34	-	-	-
O=C(Nc1nc2c(s1)CN(Cc1ccccc1)CC2)C1CCC1	-	-	-	-	-
CCc1ccc(Nc2n[n+](-c3ccccc3)c(-c3ccc(N(CC)CC)cc3)s2)cc1	-	-	-	-	-
Cc1ccc(S[C@@H](CCN2CC[C@H](O)CCC2=O)c2ccccc2)cc1	-	-31	-	-	-
CCCn1nnnc1-c1ccc(Cl)cc1	-	-	-	-	-
CCN1CCc2c(sc(NC(=O)CSc3ccccc3)c2-c2nc3ccccc3s2)C1	-	-	-	147.2	403.5
Cc1c(Cl)cccc1-c1ccc(/C=C(\C#N)c2nc3ccccc3[nH]2)o1	-	-	-	-	58
Cc1ccc2oc3c(c(=O)c2c1)C(c1ccc(F)cc1)N(c1nc(C)c(C)s1)C3=O (stereo unspecified)	-	-	-	-	-
COc1ccc(NC(=O)c2cnn(-c3ccc(F)cc3F)c2C2CCN(C(=O)OC(C)(C)C)CC2)cc1Cl	-	-	-	-	-
CCc1ccc(Nc2n[n+](-c3ccccc3)c(-c3c(Cl)cccc3Cl)s2)cc1	-	-69	-	-	93
Cc1ccc(CC(=O)NCc2nc(-c3ccccc3)no2)cc1	-	-	-	-	-
Cc1ccc(C(=O)NC(=S)NNC(=O)c2ccccc2O)cc1	-	-	-	-	55
O=C(NNC(=O)c1ccc(Cl)c(Cl)c1)c1cccnc1	-	-73.6	-	-	-
CN(Cc1ccccc1)C(=O)C(C(=O)c1ccc(F)cc1)n1cc(Cl)ccc1=O (stereo unspecified)	-	-	-	-	-
COc1ccc(-n2c3c(c(=O)[nH]c2=O)C(NC(=O)c2ccccc2Cl)(C(F)(F)F)C(=O)N3)cc1 (stereo unspecified)	-	-	-	-	-
SMILES	TRHR enhancer	D1 antag	D1 potentiator	TRHR ag	D1 agonist
Cc1ccc(-c2nc3sc(CCNC(=O)c4ccc(F)c(F)c4)c(C)n3n2)cc1	-	.	-	-	-
Cc1sc2c(c1C)c(=O)n(-c1cccc(C(F)(F)F)c1)c(=O)n2Cc1ccc(F)cc1	-	-	-	-	-
COc1cccc(C2C(=O)N(C3CCCCC3)CC(=O)N2Cc2ccc(Cl)cc2)c1 (stereo unspecified)	-	-	-	-	-
O=C(Cc1ccc(Br)cc1)Nc1ncc([N+](=O)[O-])s1	-	-	-	-	-
O=C(CCN1CCN(Cc2ccccc2)CC1)NNC(=O)Nc1cccc(Cl)c1	-	-	-	-	-
CCOCCCNCc1ccc(OCc2ccccc2Cl)cc1	-	-	-	-	36
Cc1cc(C)cc(C(=O)N(CCc2ccccc2)C2CC3CCC(C2)N3C)c1 (stereo unspecified)	-	-31.0	-	-	-
Cc1ccc(C)c(OCCC(=O)OCC(=O)NCCc2ccc(S(N)(=O)=O)cc2)c1	-	-	-	-	-
Cc1cc(C)cc(NC(=O)CCNC(=O)c2ccc([N+](=O)[O-])cc2)c1	-	-	-	-	-
Cc1cccc2c1-c1sc(C(=O)NCCCN3CCCC(C)C3)cc1CO2 (stereo unspecified)	-	-51.2	-	-	-
Cc1ccc(C(C)C)c(OCCNCCc2ccccc2)c1	-	-	-	-	58
Cc1noc(/C=C/N(C)C)c1S(=O)(=O)N1CCC(C(=O)Nc2ccc(Cl)cc2)CC1	-	-45.5	-	-	-
CCC12CN3CC(C)(CN(C1)C3c1c[nH]c3ccccc13)C2=O (stereo unspecified)	-	-	-	-	-
CCCn1nc(-c2ccccc2)c2nc3ccccc3nc21	-	-	-	-	70
COc1ccc(OC)c(C(c2nnnn2CCc2ccccc2)N2CCN(c3ccccc3)CC2)c1 (stereo unspecified)	-	-	-	-	-
CCOc1ccc(CNS(=O)(=O)c2c(C(=O)N3CCCCCC3)c(C)n(C)c2C)cc1OC	-	-	-	-	-
CC(=O)Nc1cccc2c1C(=O)N(c1ccccc1C)C2=O	-	-	-	-	-
O=C(O)CCc1nn2c3ccccc3nc2n(CCN2CCCCC2)c1=O	-	-31	-	-	-
Cc1ccc(CN(Cc2ccco2)C(=S)NCC(=O)NCc2cccnc2)cc1	-	-	-	-	-
CCc1ccc(-c2cc(C)no2)cc1S(=O)(=O)NCCc1ccccc1	-	-	-	-	-
Cc1ccc(Cl)c(OCCN2CCCC(C)C2)c1 (stereo unspecified)	-	-71.1	-	-	-
Nc1sc(-c2ccccc2)n[n+]1Cc1cccc2cccnc12	-	-42.9	-	-	-
Cc1[nH]c2ccccc2c1C(=O)CN1C(=O)C(=O)N(Cc2ccco2)C1=O	-	-	-	-	-
CCc1cc2c(-c3ccccc3)cc(=O)oc2c(CN2CCOCC2)c1O	-	-	-	-	55
CCCn1ncc([C@@H]2C[C@H]3CN(Cc4cccc(Cl)c4)C(=O)[C@]34CCCN24)c1C	-	-31.0	-	-	-
SMILES	TRHR enhancer	D1 antag	D1 potentiator	TRHR ag	D1 agonist
COc1cc2ccccc2cc1C(=O)NC(=S)Nc1cccc(C(=O)O)c1C	-	-	-	-	-
CC[C@H](C)[C@@H](C(=O)NCCCCCCCCCCC(=O)N1CCN(C(=O)OC(C)(C)C)CC1)n1cc(CCCCCNC(=O)OC(C)(C)C)nn1	-	-31	-	-	-
O=C(NCCN1CCN(c2ccccc2)CC1)Nc1ccccc1Br	-	-33!	-	-	-
O=C(NN=C1CCCC1)NC1CCCCC1	-	-	-	-	-
Nc1c(C(=O)Nc2ccc(Cl)c(C(=O)O)c2)sc2nc3c(cc12)CCCC3	-	-62	-	-	-
Cc1ccc(S(=O)(=O)Nc2nccs2)cc1[N+](=O)[O-]	-	-	-	-	-
O=C(COc1ccc([N+](=O)[O-])cc1)Nc1ccncc1	-	-	-	-	-
C/C(=N\NC(=O)CSCc1ccc([N+](=O)[O-])cc1)c1ccccc1O	-	-87	-	-	-
COc1ccc(-c2nnc(NC(=O)CSc3ccc(Cl)cc3)s2)cc1OC	-	-	-	-	-
CSCCCNC(=S)N1CCN(c2ccc(C(C)=O)cc2)CC1	-	-33	-	-	-
Cc1ccc2c(c1)sc1nc(=O)n(-c3ccc(Cl)c(Cl)c3)c(=O)n12	-	-39!	-	-	-

Source: PubChem
